Holding throughout (format): functional
For assay [1], the target named is Solute carrier family 2, facilitated glucose transporter member 1 (Homo sapiens) (UniProt P11166). Put plainly: ST_JUDE_LEISH: Cytotoxicity at 2uM final concentration against transgenic Leishmania Mexicana promastigotes LmGLUT1 that are glucose transport deficient and complemented with the human glucose transporter GLUT1. Activity is measured by DNA content using SYBR green in vitro.

The target of assay [2] is Hexose transporter 1 (Plasmodium falciparum) (UniProt O97467). The assay is described as follows: ST_JUDE_LEISH: Cytotoxicity at 2uM final concentration against transgenic Leishmania Mexicana promastigotes LmPfHT that are glucose transport deficient and complemented with the Plasmodium falciparum hexose transporter. Activity is measured by DNA content using SYBR green in vitro.

For assay [3], the target named is Glucose transporter (Leishmania mexicana) (UniProt O61059). Put plainly: ST_JUDE_LEISH: Cytotoxicity at 2uM final concentration against transgenic Leishmania Mexicana promastigotes LmGT2 that are glucose transport deficient and complemented with the L. Mexicana glucose transporter 2. Activity is measured by DNA content using SYBR green in vitro.

Chain of Solute carrier family 2, facilitated glucose transporter member 1 (Homo sapiens) (P11166 whole entry): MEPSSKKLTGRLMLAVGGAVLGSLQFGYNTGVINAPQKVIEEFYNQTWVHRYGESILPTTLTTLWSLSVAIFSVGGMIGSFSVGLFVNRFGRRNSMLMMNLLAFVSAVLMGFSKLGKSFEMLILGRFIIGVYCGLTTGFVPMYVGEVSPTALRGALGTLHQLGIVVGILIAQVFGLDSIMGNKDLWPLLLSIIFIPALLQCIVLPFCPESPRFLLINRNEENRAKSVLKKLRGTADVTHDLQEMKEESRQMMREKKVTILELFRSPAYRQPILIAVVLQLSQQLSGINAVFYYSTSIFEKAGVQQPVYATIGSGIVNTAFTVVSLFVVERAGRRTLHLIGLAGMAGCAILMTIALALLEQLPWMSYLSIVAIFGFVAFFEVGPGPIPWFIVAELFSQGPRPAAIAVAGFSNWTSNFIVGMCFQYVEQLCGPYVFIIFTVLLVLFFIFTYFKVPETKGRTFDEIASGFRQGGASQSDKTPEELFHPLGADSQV

`Cc1cc(N2CCN(CC3CCCCC3)CC2)nc(Nc2ccc(Br)cc2)n1`: the inhibition in assay [1] was 1.47%; in assay [2] it was 3.17%; in assay [3] it was 0.54%.

On to `COc1cc(Cc2cnc(N)nc2N)cc(OCCCCC2NC(=O)NC2=O)c1OC` (configuration not stated), for which the inhibition in assay [1] came to 14.8%; in assay [2], 14.5%; in assay [3], 11.6%.

Turning to `O=C(Nc1cccc(-c2nn3ccccc3c2-c2ccnc(Nc3cccc(-c4cnco4)c3)n2)c1)C1CCCCC1`, the values for the inhibition in assay [1], in assay [2] and in assay [3] were 1.06%, 3.39% and -0.16%, respectively.

Take `Cc1cccc2c1NC(=O)/C2=N/NC(=S)N(C)C`: the inhibition in assay [1] is 1.53%; in assay [2] it was 4.53%; in assay [3], 2.09%.

Regarding `CCC1CCCCN1S(=O)(=O)c1ccc(NC(=O)c2cc(C)on2)cc1` (configuration not stated), the inhibition was found to be 2.22% in assay [1], 0.15% in assay [2] and 3.74% in assay [3].

As for `Cc1cccc2nc(-c3ccc(-c4cccc(CNCCN(C)C)c4)cc3)[nH]c12`, the results for the inhibition in assay [1], in assay [2] and in assay [3] were 3.31%, 2.84% and 0.95%, respectively.

As for `CCOc1cc(C(=O)NCC2CCN(CC3CCCCC3)CC2)ccc1-c1nc2cc(Cl)ccc2[nH]1`, the inhibition in assay [1] was 0.56%; in assay [2], 1.54%; in assay [3] it was 1.19%.

With `FC(F)(F)c1ccc2[nH]c(-c3cccc(-c4cccc(CNCCN5CCNCC5)c4)c3)nc2c1`, the inhibition in assay [1] is -0.06%; in assay [2] it was 3.11%; in assay [3], 1.99%.

On to `FC(F)(F)c1ccc2c(C=Cc3ccncc3)c[nH]c2c1`, for which the figures for the inhibition in assay [1], in assay [2] and in assay [3] were 3.67%, 3.37% and 4.76%, respectively.

For the compound `CC(C)CN1C(=O)C(c2ccc(F)c(F)c2)=C(O)C1c1ccccc1` (configuration not stated), the inhibition was 1.97% in assay [1], 4.04% in assay [2] and -7.87% in assay [3].

Consider `CCCOc1ccc(C(F)(F)F)cc1NC(=O)c1nc2nc(C)cc(C)n2n1`, for which the inhibition in assay [1] amounted to 6.01%; in assay [2], 5.05%; in assay [3], 1.31%.

Turning to `O=C(/C=C/c1cccc(C(F)(F)F)c1)NCCCCCN1CCN(C(=O)Nc2ccc(Cl)c(Cl)c2)CC1`, the inhibition in assay [1] came to 2.21%; in assay [2], 2.33%; in assay [3], 1.97%.

Consider `O=C(Nc1ccc(N2CCN(c3ncccc3C(F)(F)F)CC2)nc1)c1cccs1`, for which the figures for the inhibition in assay [1], in assay [2] and in assay [3] were 2.6%, 3.03% and 0.38%, respectively.

For the compound `O=C(NC1CCN(Cc2ccccc2)CC1)c1cc(-c2cccnc2)nc2ccc(Cl)cc12`, the values for the inhibition in assay [1], in assay [2] and in assay [3] were 8.75%, 6.45% and 8.35%, respectively.

As to `CCCOc1cc(OCCC)cc(-c2cc(=O)c3ccccc3[nH]2)c1`, the values for the inhibition in assay [1], in assay [2] and in assay [3] were 0.94%, 6.37% and 3.56%, respectively.

`O=C(c1cc2cccc([N+](=O)[O-])c2[nH]1)N1CCC(CCN2CCC(c3c[nH]c4ccccc34)CC2)CC1`: the inhibition in assay [1] came out at 1.52%; in assay [2], 12.8%; in assay [3], 2.6%.

As for `CCNc1cc(C(=O)N[C@@H](Cc2ccccc2)[C@H](O)CNC2C3CC4CC(C3)CC2C4)cc(N2CCCCS2(=O)=O)c1` (some centres not stated), the inhibition in assay [1] is 0.69%; in assay [2], 0.88%; in assay [3], -1.02%.

On to `CN(C)CCN(C)Cc1ccc(-c2cccc(-c3nc4ccccc4[nH]3)c2)cc1`, for which the inhibition in assay [1] was -0.63%; in assay [2], 1.04%; in assay [3], 0%.

In the case of `CN1CCC(C(=O)Nc2cccc(-c3cccc(-c4nc5cc(F)ccc5[nH]4)c3)c2)CC1`, the inhibition in assay [1] was found to be 4.7%; in assay [2], 5.02%; in assay [3], 6.69%.

For the compound `CCCCCc1cc(OC(C)=O)c2c(c1)OC(C)(C)C=C2C1=CCN(Cc2ccccc2)CC1`, the values for the inhibition in assay [1], in assay [2] and in assay [3] were 1.74%, 1.45% and -1.92%, respectively.

Turning to `CCCCCCNCCOc1ccc(-c2nc(-c3ccccc3)c(-c3ccccc3)[nH]2)cc1`, the inhibition in assay [1] came out at 4.61%; in assay [2], 1.32%; in assay [3], 1.62%.

In the case of `O=S(=O)(NCCN1CCCC1)c1cccc(-c2cccc(CNCc3ccccc3)c2)c1`, the inhibition in assay [1] was 20%; in assay [2], 17.2%; in assay [3], 11.7%.

On to `Nc1ncc(-c2ccsc2)c2ccc(-c3cc(NCc4ccccc4)ncn3)cc12`, for which the inhibition was found to be 10.1% in assay [1], 8.31% in assay [2] and 7.39% in assay [3].

Regarding `O=S(=O)(c1ccc(NC(S)=NN=Cc2ccccn2)cc1)N1CCCCC1`, the figures for the inhibition in assay [1], in assay [2] and in assay [3] were 3.4%, 6.75% and 5.11%, respectively.

Consider `Oc1cc(-c2cccc(C(F)(F)F)c2)nc(Nc2ccc(Cl)c(Cl)c2)n1`, for which the inhibition in assay [1] came to 0.75%; in assay [2], 0.89%; in assay [3], 0.9%.

For the compound `C[C@H](N[C@H]1CCCc2c1[nH]c1ccc(Br)cc21)c1ccccc1`, the inhibition was 2.46% in assay [1], 0.78% in assay [2] and 0.74% in assay [3].

With `Oc1nc(Cc2ccccc2)nc2ccc(Cl)cc12`, the inhibition stood at 2.13% in assay [1], 2.54% in assay [2] and 4.12% in assay [3].

Turning to `CN1CCN(c2cc(NC(=O)c3ccc(-c4ccc(C#N)cc4)cc3)ccc2Cl)CC1`, the inhibition in assay [1] is 0.4%; in assay [2], -0.14%; in assay [3] it was 0.17%.

On to `Cc1cc(C(F)(F)F)n2nc(C3CCN(Cc4cc(C)c(O)c(C)c4)C3)cc2n1` (configuration not stated), for which the inhibition in assay [1] was 4.53%; in assay [2] it was 3.54%; in assay [3], -0.59%.

With `COc1ccc2nc(-c3ccccc3)cc(NCCN(C)C)c2c1`, the figures for the inhibition in assay [1], in assay [2] and in assay [3] were 8.41%, 9.21% and 4.86%, respectively.

In the case of `CCCCc1ccc(S(=O)(=O)Nc2ccc3c(c2)CCN(Cc2c[nH]c4cnccc24)CC3)cc1`, the inhibition was -1.78% in assay [1], -0.79% in assay [2] and 5.76% in assay [3].

Take `OC1CCCN(Cc2cccc(-c3ccc(-c4nc5ccccc5[nH]4)cc3)c2)C1` (configuration not stated): the results for the inhibition in assay [1], in assay [2] and in assay [3] were 3.91%, 5.45% and -2.43%, respectively.

As for `O=[N+]([O-])c1cccc(Nc2cncc(-c3ccc(CO)cc3)c2)c1`, the inhibition was determined as 2.04% in assay [1], 0.66% in assay [2] and 0.83% in assay [3].

Turning to `O=C(Nc1ccc(OC2CCN(Cc3ccccc3)CC2)c(Cl)c1)c1ccsc1`, the results for the inhibition in assay [1], in assay [2] and in assay [3] were 2.2%, 2.35% and 2.24%, respectively.
